Only some compounds are listed: those with a hit (about 4.1% of all), similar ones and a draw of the others.
TROY NFkB inh – inhibitors of TROY-driven NF-kB signaling, primary screen, Q293 LMP1-TROYcd cells, NF-kB luciferase, uHTS | inhibition, % at 10 µM | 0.98% of 360,000 active | Q293 LMP1-TROYcd NF-kB luciferase reporter, 4 h;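 active = compounds whose plate-normalised and pattern-corrected inhibition of the luciferase reporter signal at the single screening dose is 50% or more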
TRPM1 prom inh – inhibitors of MITF-dependent TRPM1 promoter reporter, primary screen, cell-based, SK-MEL-5, single point, luciferase. AID 488899, 2010. SK-MEL-5 TRPM1 promoter luciferase, 24 h. 0.83% of 330,000 active. inhibition, % at 12.5 µM;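 active = mean inhibition across replicates of 60% or more, whatever share of single replicates reaches that level; inconclusive = some that reach 60%, reason not given; inactive = mean inhibition across replicates below 60%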
Peg3 prom inh – Peg3 promoter-driven luciferase inhibitors, primary screen, cell-based, HeLa, luciferase luminescence | 1.7% of 360,000 active | inhibition, % at 20 µM | AID 588405, 2011 | HeLa PEG-Prom luciferase reporter, overnight;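 active = inhibition of at least 50% at 20 µM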
TWEAK-Fn14 inh – inhibitors of TWEAK-Fn14 signaling, primary screen, luciferase reporter cells, uHTS. 2% of 360,000 active. inhibition, % at 10 µM. TWEAK-stimulated Fn14 reporter cells, luciferase luminescence, 8 h; in the data active = inhibition above about 50%
Shn3 inh set2 – reduction of Shn3 3'UTR firefly luciferase signal, primary screen, Schnurri-3 inhibitor project, cell-based, Clone20 osteoblasts, set 2 | 0.52% of 360,000 active | inhibition, % at 12.5 µM | Clone20 osteoblast Shn3 3'UTR firefly luciferase, 24 h | AID 588674, 2011;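 active = mean inhibition of at least 75% with every replicate also reaching 75%; inconclusive = mean inhibition at least 75% but some replicate below; inactive = mean inhibition below 75%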;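 note: 0% = median of neutral control wells and 100% = pilot-screen positive control compound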
LMP1 NFkB inh – EBV LMP1-driven NF-kappaB luciferase reporter inhibitors, primary screen, cell-based, luminescence, single point; LMP1-induced NF-kappaB luciferase reporter cells; inhibition, % at 12.5 µM; 0.69% of 350,000 active; AID 504558, 2011; in the data active = inhibition above about 41%; inconclusive = no clear call, values can overlap the other calls;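 note: 0% = neutral control wells and 100% = reference inhibitor control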
An asterisk follows results filed as active; ? = inconclusive; / = no result shown.

SMILES | TROY NFkB inh | TRPM1 prom inh | Peg3 prom inh | TWEAK-Fn14 inh | Shn3 inh set2 | LMP1 NFkB inh
Cc1nnc(NC(=O)c2ccc(N3CCCC3=O)cc2)s1 | -11 | -87 | -119 | 0 | -50 | -23
CC(=O)c1cccc(OCC(=O)c2cc(C)n(-c3cc(C)on3)c2C)c1 | -2 | 13 | -10 | 6 | 33 | 4
[O-]/C(=C(\C(=S)Nc1cccc2ccccc12)[n+]1ccccc1)c1ccc2c(c1)OCCO2 | 84* | 17 | 22 | 104* | 31 | -1
COc1ccc(NC(=O)Cc2c(O)c3ccccc3[nH]c2=O)cc1 | -15 | 0 | 4 | -7 | -8 | 3
CC1(C)C(=O)N(c2ccccc2)C1c1ccccc1O (configuration not stated) | 8 | 1 | 52* | 19 | -6 | -3
O=C(Nc1ccc(Cl)cc1)N1CCSCC1 | -23 | -21 | -31 | -16 | -9 | -12
COc1ccc2cc3cc(C(=O)NCc4ccc5c(c4)OCO5)oc3nc2c1 | -26 | 8 | -14 | 21 | 5 | -2
Cc1ccc(NC(=O)Cn2c(-c3ccc(F)cc3)cnc2SCC(=O)Nc2c(C)cccc2C)cc1 | -9 | 5 | 76* | -23 | 58 | -33
O=C(Nc1cc(C(=O)N2CCCC2)ccc1N1CCCC1)c1ccccc1F | 20 | 27 | -1 | 11 | 16 | 51*
Cc1nn(-c2ccccc2)c(Cl)c1/C=N/NC(=O)c1ccn[nH]1 | -16 | -58 | -180 | 50* | -13 | /
Cc1ccc(SCCSc2nc(C)cc(=O)[nH]2)cc1 | -30 | -49 | -160 | 9 | -71 | 7
CC(Sc1nn(-c2ccc(F)cc2)c(=S)s1)C(=O)c1c(N)n(C)c(=O)n(C)c1=O (configuration not stated) | 30 | -19 | 8 | 15 | -19 | 12
C[C@H]1C[C@H]2[C@@H]3CCC4=CC(=O)C=C[C@]4(C)[C@@]3(F)[C@@H](O)C[C@]2(C)[C@@]1(O)C(=O)CO | 27 | -22 | 2 | -17 | 72 | 45*
Cc1ccc(C)c(N=Nc2ccc(O)c3ncccc23)c1 | 78* | 64* | 0 | 81* | 86* | 61*
COc1ccc(C(=O)N/N=C/c2cc(Br)ccc2O)cc1OC | 26 | 66* | 48 | -42 | 91* | 11
CCOC(=O)c1cnc(-n2nc(C)cc2C)nc1Nc1ccc(O)cc1 | 51* | 71* | 24 | 30 | 75 | 56*
Cc1cc(C)n(C(C)CC(=O)Nc2ccc3c(c2)OCCO3)n1 (configuration not stated) | 43 | 3 | 29 | 61* | 11 | 12
CC1=CC(=NOC(=O)/C=C/c2ccccc2)C=C(C)C1=O | -12 | 2 | -18 | 12 | 16 | 59*
CCN1CCN(C(=S)Nc2ccc3nc(N4CCN(CC)CC4)cc(C)c3c2)CC1 | 13 | 6 | 0 | -15 | -44 | 3
CN1CN(C)C(c2ccncc2)=C1c1ccncc1 | -7 | 15 | 6 | 7 | -8 | -18
CC1CCC(NC(=O)C(NC(=O)c2ccccc2)C(C)C)CC1 (configuration not stated) | -1 | -1 | -2 | -27 | -13 | -8
Fc1ccc2[nH]c3c(N4CCc5ccccc5C4)ncnc3c2c1 | 18 | / | 17 | 58* | 87* | /
CN(C[C@H](Cc1ccccc1)N(C[C@H](c1ccccc1)N(CCc1ccccc1)N=O)N=O)N=O | -5 | 1 | 8 | 4 | 87* | 1
Cc1ccc(-c2csc3ncnc(SCC(=O)O)c23)cc1 | 7 | 4 | 7 | 9 | -4 | 1
Cc1cc(-c2n[nH]c(=S)n2/N=C/c2ccccc2[N+](=O)[O-])n[nH]1 | -5 | 9 | 51* | 22 | -8 | 9
SMILES | TROY NFkB inh | TRPM1 prom inh | Peg3 prom inh | TWEAK-Fn14 inh | Shn3 inh set2 | LMP1 NFkB inh
COC(=O)C(C(=O)NCC1CCCO1)C1CCCC1 (configuration not stated) | 0 | -6 | -2 | 3 | -8 | -14
COc1ccc2c(=O)c(-c3nc(C)cs3)coc2c1 | 23 | 7 | -28 | 79* | -6 | 15
O=C(O)c1ccc(-n2nc(C(F)(F)F)c3c2CCCC3)cc1 | 1 | 5 | -8 | 4 | -4 | -3
CC(=O)OCCNc1cc(SC(C)C)c2nonc2c1[N+](=O)[O-] | 9 | 1 | 16 | 20 | -6 | 5
CCCC(=O)NCCCc1nc2ccccc2n1C | 3 | -6 | -2 | 1 | 14 | 92*
Cc1ccc(NC2=C/C(=N/S(=O)(=O)c3cccs3)c3ccccc3C2=O)cc1 | 60* | 105* | -88 | 94* | 97* | 80*
O=C1CCC(C(=O)OCc2nnc(-c3ccccc3)o2)=NN1 | -21 | -11 | -63 | -7 | -28 | -7
O=C(OCc1nnc(-c2ccccc2)o1)c1ccc2ccccc2n1 | / | -6 | -61 | 79* | -21 | -6
O=C(Nc1ccc(Br)cc1)c1cccc(S(=O)(=O)Nc2ccccn2)c1 | 6 | 7 | 15 | 23 | 58 | 11
Cc1cc(C(=O)CSc2nnc(-c3ccco3)o2)c(C)n1-c1ccc2c(c1)OCCO2 | 15 | 22 | 8 | 42 | 42 | 14
Cc1cc2nc3s/c(=C/c4ccc(-c5ccccc5C(=O)O)o4)c(=O)n3c2cc1C | 3 | 6 | -83 | 14 | 0 | -3
CCCCCn1c(=NC(=O)c2cccnc2)c(C#N)cc2c(=O)n3cccc(C)c3nc21 | -1 | 14 | 56* | 30 | -9 | -2
CN(Cc1nccn1C)C(=O)C1CCC(=O)N(Cc2cccc(C(F)(F)F)c2)C1 (configuration not stated) | -10 | 2 | -10 | -9 | 5 | 3
O=C(CN1C(=O)/C(=C/c2ccccc2F)Sc2ccccc21)NCCCN1CCOCC1 | -17 | -5 | -8 | -13 | -8 | -22
CCc1ccc(C(=O)Cn2ncc(Cl)c(Cl)c2=O)cc1 | 11 | 57 | 31 | 79* | 43 | -98
CCn1c(N)c(C(=O)NCC2CCCO2)sc1=S (configuration not stated) | / | 3 | 2 | 85* | -9 | 5
Cc1ccc2nc(-c3ccc(SCC(=O)Nc4nnc(C)s4)nc3)[nH]c2c1 | -49 | -3 | 99* | 25 | -24 | -11
O=C(NC1CCCCC1)C12CC3CC(C1)CC(n1cncn1)(C3)C2 | -13 | -3 | 12 | 1 | 12 | 78*
NC1=NN=C(c2ccc3c(c2)OCCO3)CS1 | 45 | 9 | -11 | 58* | -29 | 36
COc1ccc(CCNC(=O)C(=O)NCC2CCCN2S(=O)(=O)c2ccccc2)cc1 (configuration not stated) | 51* | 1 | 39 | -18 | 26 | 8
CN(Cc1ccc(OC(F)F)cc1)C(=O)c1ccc2c(=O)n3c(nc2c1)CCC3 | 1 | 1 | 6 | -2 | -7 | 2

Source: PubChem BioAssay (several laboratories)
